From PubChem BioAssay (Tox21)
Results filed as inconclusive are left out. The source made the active and inactive calls. The call rests on the fitted dose curve; in most records, active means well fitted curve in the direction sought with a large enough effect in the repeat runs; inconclusive means weak or mixed curves; inactive means no such curve, though single readings can be large; an effect the other way counts as inactive or inconclusive.

What was measured:
[1] = A CellTox Green Cytotoxicity Assay to monitor cytotoxicity in HEK293 cells - 40 hour (AID 1224871); further: nearly all actives have a fitted effect of over 45% in size
Outline: (§1)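 Fluorescence from a DNA-binding dye excluded by viable cells was measured repeatedly in the same HEK293 wells (600 cells/well) during continuous compound exposure at 37 C. Each assay gives one read point: 0, 8, 16, 24, 32 or 40 h.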

[2] = qHTS RealTime-Glo MT Cell Viability Assay in HEK293 cells - 16 hour (AID 1224872); further: top concentration of the series differs between compounds; nearly all actives have a fitted effect of over 50% in size
Outline: (§2)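 Nonlytic real-time viability readout: viable cells convert prosubstrate to NanoLuc substrate, giving luminescence proportional to live cell number. HEK293, 600 cells/well, compound added after 5 h, continuous culture at 37 C.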

[3] = qHTS RealTime-Glo MT Cell Viability Assay in HepG2 cells - 8 hour (AID 1224873); further: nearly all actives have a fitted effect of over 55% in size
Outline: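 Real-time viability: cells seeded at 600 per well together with NanoLuc and cell-permeant prosubstrate, compounds added after 5 h incubation. Luminescence tracked at 0, 8, 16, 24, 32 and 40 h of exposure.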

[4] = qHTS RealTime-Glo MT Cell Viability Assay in HEK293 cells - 40 hour (AID 1224874); conditions: RealTime-Glo luminescence; max response: stronger effect = lower value; further: nearly all actives have a fitted effect of over 50% in size
Outline: (§3)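 Luminescence, which tracks viable cell number through reduction of the prosubstrate to a NanoLuc substrate, was read over continuous 37 C culture. Cells (600/well) were premixed with reagent and rested 5 h before 23 nL of compound in DMSO was pinned.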

[5] = A CellTox Green Cytotoxicity Assay to monitor cytotoxicity in HEK293 cells - 24 hour (AID 1224875); further: series mostly up to about 77 µM; nearly all actives have a fitted effect of over 45% in size
Outline: as §1

[6] = A CellTox Green Cytotoxicity Assay to monitor cytotoxicity in HepG2 cells - 16 hour (AID 1224876); further: nearly all actives have a fitted effect of over 45% in size
Outline: (§4)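 Real-time cytotoxicity: fluorescence of a cell-impermeant cyanine dye binding DNA of dead HepG2 cells, measured repeatedly (0–40 h) during compound exposure at 37 C. Cells seeded 600/well with reagent, dosed after 5 h.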

[7] = qHTS RealTime-Glo MT Cell Viability Assay in HepG2 cells - 32 hour (AID 1224877); further: nearly all actives have a fitted effect of over 55% in size
Outline: (§5)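 Luminescence read-out: viable HepG2 cells reduce a prosubstrate to a NanoLuc substrate, giving a signal proportional to live cell number. Reads taken at 0, 8, 16, 24, 32 and 40 h of compound exposure at 37 C.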

[8] = A CellTox Green Cytotoxicity Assay to monitor cytotoxicity in HepG2 cells - 24 hour (AID 1224878); further: nearly all actives have a fitted effect of over 45% in size
Outline: as §4

[9] = A CellTox Green Cytotoxicity Assay to monitor cytotoxicity in HepG2 cells - 40 hour (AID 1224879); further: nearly all actives have a fitted effect of over 40% in size
Outline: as §4

[10] = qHTS RealTime-Glo MT Cell Viability Assay in HEK293 cells - 0 hour (AID 1224880)
Outline: as §3

[11] = A CellTox Green Cytotoxicity Assay to monitor cytotoxicity in HEK293 cells - 32 hour (AID 1224881); further: nearly all actives have a fitted effect of over 40% in size
Outline: as §1

[12] = A CellTox Green Cytotoxicity Assay to monitor cytotoxicity in HepG2 cells - 0 hour (AID 1224882); further: nearly all actives have a fitted effect of over 35% in size
Outline: as §4

[13] = A CellTox Green Cytotoxicity Assay to monitor cytotoxicity in HepG2 cells - 32 hour (AID 1224883); further: nearly all actives have a fitted effect of over 50% in size
Outline: as §4

[14] = A CellTox Green Cytotoxicity Assay to monitor cytotoxicity in HEK293 cells - 8 hour (AID 1224884); further: nearly all actives have a fitted effect of over 35% in size
Outline: as §1

[15] = qHTS RealTime-Glo MT Cell Viability Assay in HepG2 cells - 16 hour (AID 1224885); further: nearly all actives have a fitted effect of over 50% in size
Outline: as §5

[16] = qHTS RealTime-Glo MT Cell Viability Assay in HEK293 cells - 24 hour (AID 1224886)
Outline: as §2

[17] = qHTS RealTime-Glo MT Cell Viability Assay in HEK293 cells - 8 hour (AID 1224887)
Outline: as §3

[18] = A CellTox Green Cytotoxicity Assay to monitor cytotoxicity in HEK293 cells - 16 hour (AID 1224888); further: nearly all actives have a fitted effect of over 35% in size
Outline: as §1

[19] = qHTS RealTime-Glo MT Cell Viability Assay in HepG2 cells - 0 hour (AID 1224889); further: nearly all actives have a fitted effect of over 50% in size
Outline: as §5

[20] = A CellTox Green Cytotoxicity Assay to monitor cytotoxicity in HepG2 cells - 8 hour (AID 1224890); further: nearly all actives have a fitted effect of over 45% in size
Outline: as §4
On the % scale 0 is the no-effect control and ±100 the full control effect.

Cc1ccc(C)c(N)c1
inactive: Potency [1] | Potency [2] | outcome [3] | max response [4] 4.84% | Potency [5] | Potency [6] | Potency [7] | Potency [8] | Potency [9] | outcome [10] | Potency [11] | Potency [12] | Potency [13] | Potency [14] | outcome [15] | Potency [16] | Potency [17] | Potency [18] | Potency [19] | Potency [20]

O=C(Cl)c1cccc([N+](=O)[O-])c1
inactive: Potency [1] | Potency [2] | outcome [3] | max response [4] 3.57% | Potency [5] | Potency [6] | Potency [7] | Potency [8] | Potency [9] | outcome [10] | Potency [11] | Potency [12] | Potency [13] | Potency [14] | outcome [15] | Potency [16] | Potency [17] | Potency [18] | Potency [20]

OCc1ccccc1O
inactive: Potency [1] | Potency [2] | outcome [3] | max response [4] -16.1% | Potency [5] | Potency [6] | Potency [7] | Potency [8] | Potency [9] | outcome [10] | Potency [11] | Potency [12] | Potency [13] | Potency [14] | outcome [15] | Potency [16] | Potency [17] | Potency [18] | Potency [19] | Potency [20]

CC(C)OC(C)C
inactive: Potency [1] | Potency [2] | outcome [3] | max response [4] 20.1% | Potency [5] | Potency [6] | Potency [7] | Potency [8] | Potency [9] | outcome [10] | Potency [11] | Potency [12] | Potency [13] | Potency [14] | outcome [15] | Potency [16] | Potency [17] | Potency [18] | Potency [19] | Potency [20]

CC(C)C(=O)OC/C=C/c1ccccc1
inactive: Potency [1] | Potency [2] | outcome [3] | max response [4] -2.31% | Potency [5] | Potency [6] | Potency [7] | Potency [8] | Potency [9] | outcome [10] | Potency [11] | Potency [12] | Potency [13] | Potency [14] | outcome [15] | Potency [16] | Potency [17] | Potency [18] | Potency [19] | Potency [20]

CC(C)S
inactive: Potency [1] | Potency [2] | outcome [3] | max response [4] 0.674% | Potency [5] | Potency [6] | Potency [7] | Potency [8] | Potency [9] | outcome [10] | Potency [11] | Potency [12] | Potency [13] | Potency [14] | outcome [15] | Potency [16] | Potency [17] | Potency [18] | Potency [19] | Potency [20]

CN1CCN(c2c(F)cc3c(=O)c(C(=O)O)cn4c3c2SCC4)CC1
inactive: Potency [1] | Potency [2] | outcome [3] | max response [4] 6.23% | Potency [5] | Potency [6] | Potency [7] | Potency [8] | Potency [9] | outcome [10] | Potency [11] | Potency [12] | Potency [13] | Potency [14] | outcome [15] | Potency [16] | Potency [17] | Potency [19] | Potency [20]

Cc1c(C(=O)NCCO)[n+](=O)c2ccccc2n1[O-]
inactive: Potency [1] | Potency [2] | outcome [3] | max response [4] 0.805% | Potency [5] | Potency [6] | Potency [7] | Potency [8] | Potency [9] | outcome [10] | Potency [11] | Potency [12] | Potency [14] | outcome [15] | Potency [16] | Potency [17] | Potency [18] | Potency [19] | Potency [20]

O=C1CCN(c2ccccc2)N1
inactive: Potency [1] | Potency [2] | outcome [3] | max response [4] 4.28% | Potency [5] | Potency [6] | Potency [7] | Potency [8] | Potency [9] | outcome [10] | Potency [11] | Potency [12] | Potency [13] | Potency [14] | outcome [15] | Potency [16] | Potency [17] | Potency [18] | Potency [19] | Potency [20]

Cc1ncc(CO)c(CN)c1O
inactive: Potency [1] | Potency [2] | outcome [3] | max response [4] 4.15% | Potency [5] | Potency [6] | Potency [7] | Potency [8] | Potency [9] | outcome [10] | Potency [11] | Potency [12] | Potency [13] | Potency [14] | outcome [15] | Potency [16] | Potency [17] | Potency [18] | Potency [19] | Potency [20]

CCN[C@H]1CN(CCCOC)S(=O)(=O)c2sc(S(N)(=O)=O)cc21
inactive: Potency [1] | Potency [2] | outcome [3] | max response [4] -0.402% | Potency [5] | Potency [6] | Potency [7] | Potency [8] | Potency [9] | outcome [10] | Potency [11] | Potency [12] | Potency [13] | Potency [14] | outcome [15] | Potency [16] | Potency [17] | Potency [18] | Potency [19] | Potency [20]

COC(=O)C(C)O (stereo unspecified)
inactive: Potency [1] | Potency [2] | outcome [3] | max response [4] 3.12% | Potency [5] | Potency [6] | Potency [8] | Potency [9] | outcome [10] | Potency [11] | Potency [12] | Potency [14] | outcome [15] | Potency [16] | Potency [17] | Potency [18] | Potency [19] | Potency [20]

CC1=C(CC(=O)O)c2cc(F)ccc2/C1=C\c1ccc(S(C)(=O)=O)cc1
inactive: Potency [1] | Potency [2] | outcome [3] | max response [4] 8.4% | Potency [5] | Potency [6] | Potency [8] | Potency [9] | outcome [10] | Potency [11] | Potency [12] | Potency [13] | Potency [14] | outcome [15] | Potency [16] | Potency [17] | Potency [18] | Potency [19] | Potency [20]

C=C(C)C(=O)OCCOP(=O)(O)O
inactive: Potency [1] | Potency [2] | outcome [3] | max response [4] 13.8% | Potency [6] | Potency [7] | Potency [8] | Potency [9] | Potency [11] | Potency [12] | Potency [14] | outcome [15] | Potency [16] | Potency [17] | Potency [18] | Potency [19] | Potency [20]
